Experimental findings from PubChem BioAssay are described below.

Structures are written as SMILES. A number with no mark means an inactive call. Some of the results follow. Active and inactive are the calls of the source. Unless noted, no stated cut-off is given here; in the data, active means activation above about 8.9%; inactive means the rest.

The test system of assay [1] is HIV-1 integrase (multimerization). Briefly: HIV-1 IN multimer formation enhancers, counter-screen for LEDGF/p75 integration inhibitor project, biochemical, TR-FRET (AID 1053131). To be noted: TR-FRET HIV-1 integrase multimerization, at 7.7 µM, hits give high values. In general terms: A counterscreen serves to expose hits that act by an unwanted route or on another target.

The nature of assay [2]: TR-FRET optical interference artefacts, confirmation, artefact control for LEDGF/p75-dependent integration inhibitor project, biochemical, HIV-1 IN multimerization (AID 1053135;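 active means inhibition above the mean over all tested compounds plus 3 SD, which no compound reached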;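 further: 0% = integrase with antibodies and DMSO and 100% = antibodies without integrase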). To be noted: TR-FRET optical interference counterscreen, at 7.7 µM, hits give high values. In general terms: In TR-FRET formats the signal depends on donor and acceptor labels being close together.
The test system of assay [3] is HIV-1 integrase / human LEDGF/p75 complex. Briefly: inhibitors of HIV-1 IN-LEDGF/p75 DNA integration, confirmation, biochemical, TR-FRET (AID 1053136; in the data active means inhibition above about 14%). The conditions noted are these: TR-FRET LEDGF/p75-dependent HIV-1 integration, at 3.7 µM, hits give high values.
In assay [4] the target is Glutathione S-transferase omega-1 (Homo sapiens) (UniProt P78417). The assay can be described thus: GSTO1 inhibitor hit confirmation, counter-screen for RBBP9 inhibitor project, biochemical, fluorescence polarization, triplicate (AID 2176;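 active means inhibition above the primary screen's cutoff, its mean inhibition plus 3 SD, cut at about 35% in these data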;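 further: loss of polarization as inhibitors block binding of rhodamine sulfonate ester activity probe; 0% = GSTO1 with DMSO and 100% = wells lacking GSTO1 enzyme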). The conditions noted are these: recombinant GSTO1, probe fluorescence polarization; at 5.96 µM; hits give high values.
Glutathione S-transferase omega-1 (Homo sapiens), sequence (P78417 whole entry, looked up): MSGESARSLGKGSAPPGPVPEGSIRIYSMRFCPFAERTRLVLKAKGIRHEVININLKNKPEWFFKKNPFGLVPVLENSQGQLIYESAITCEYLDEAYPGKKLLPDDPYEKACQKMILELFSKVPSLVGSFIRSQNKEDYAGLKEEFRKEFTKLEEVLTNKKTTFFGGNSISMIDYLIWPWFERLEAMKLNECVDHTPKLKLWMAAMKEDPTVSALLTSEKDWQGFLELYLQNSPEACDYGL
In assay [5] the target is Protein-arginine deiminase type-4 (Homo sapiens) (UniProt Q9UM07). The assay can be described thus: human PAD4 inhibitors, confirmation, biochemical, fluorescence polarization (AID 488796;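 active means mean inhibition across replicates above the hit cutoff set by the earlier primary screen, cut at about 15% in these data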;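 further: inhibitors block active-site labeling by the probe so polarization falls; 0% = PAD4 with probe and DMSO and 100% = probe without PAD4 enzyme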). To be noted: recombinant PAD4, RCA probe fluorescence polarization; at 6.36 µM; hits give high values. (In general: Fluorescence polarisation rises when a labelled molecule tumbles more slowly, as on binding a larger partner.)
Protein-arginine deiminase type-4 (Homo sapiens), sequence (Q9UM07 whole entry, looked up): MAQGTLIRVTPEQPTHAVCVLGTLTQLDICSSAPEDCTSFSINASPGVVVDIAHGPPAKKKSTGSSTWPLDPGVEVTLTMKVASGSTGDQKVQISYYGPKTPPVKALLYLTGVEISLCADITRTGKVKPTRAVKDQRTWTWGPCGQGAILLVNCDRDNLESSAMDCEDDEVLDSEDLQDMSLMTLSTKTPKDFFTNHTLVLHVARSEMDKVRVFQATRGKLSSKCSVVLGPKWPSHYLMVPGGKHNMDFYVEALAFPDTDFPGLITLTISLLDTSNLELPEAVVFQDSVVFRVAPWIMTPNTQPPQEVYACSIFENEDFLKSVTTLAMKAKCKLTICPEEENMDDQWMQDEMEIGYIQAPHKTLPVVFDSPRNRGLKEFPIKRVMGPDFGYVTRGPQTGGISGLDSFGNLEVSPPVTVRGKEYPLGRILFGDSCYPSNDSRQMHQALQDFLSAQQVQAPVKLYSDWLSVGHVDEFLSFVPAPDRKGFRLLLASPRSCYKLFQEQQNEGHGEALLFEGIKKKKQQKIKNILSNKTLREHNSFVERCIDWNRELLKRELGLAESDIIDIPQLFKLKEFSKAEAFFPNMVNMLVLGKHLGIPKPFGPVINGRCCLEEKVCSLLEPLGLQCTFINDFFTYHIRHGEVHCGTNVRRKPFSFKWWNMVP

Assay [6] concerns the target Protein phosphatase methylesterase 1 (Homo sapiens) (UniProt Q9Y570). Briefly: PME-1 inhibitor activity retest, confirmation, biochemical, fluorescence polarization, FP-Rh probe, triplicate (AID 2171;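 active means inhibition above the hit cutoff set in the earlier primary screen, cut at about 27% in these data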;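 further: 0% = enzyme with DMSO and 100% = wells lacking PME-1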). To be noted: recombinant PME-1, FP-Rh probe fluorescence polarization; at 5.9 µM; hits give high values.
Assay [7] concerns the target Galanin receptor type 2 (Homo sapiens) (UniProt O43603). The assay can be described thus: GALR2 antagonists, retest of hits, confirmation, cell-based (AID 866; in the data active means inhibition above about 27%;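 further: cells stimulated with galanin at about its EC80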). To be noted: GALR2-expressing cells, antagonist mode, at 4 µM, hits give high values.
The nature of assay [8]: inhibitors of NFAT-driven beta-lactamase reporter, confirmation, counter-screen for GALR2 antagonist project, CHO NFAT-bla cells, FRET readout (AID 867;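 active means inhibition above the mean inhibition across tested compounds plus 3 SD, cut at about 27% in these data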;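 further: 0% = 500 nM thapsigargin stimulated wells and 100% = unstimulated BSA only wells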). The conditions noted are these: thapsigargin-stimulated, at 4.2 µM, hits give high values.
Assay [9] can be described thus: STAT3 reporter inhibitors, retest of hits, confirmation, U3A cells, luciferase, luminescence (AID 1265;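 active means inhibition above the hit cutoff computed for the primary STAT3 screen, cut at about 44% in these data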;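 further: 0% = IL-6 plus DMSO and 100% = IL-6 plus nifuroxazide control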). To be noted: IL-6 STAT3 luciferase reporter, at 5.7 µM, hits give high values, cell line lacks STAT1.
Assay [10] in a line: NF-kB reporter inhibitors in human cells, confirmation, counter-screen for STAT3 inhibitor project, cell-based, HEK293T, luciferase, TNF-alpha stimulus (AID 1308;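 active means inhibition above the mean of solvent-only control wells plus 3 SD, cutoff set per campaign, cut at about 13% in these data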;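 further: 0% = TNF-alpha with DMSO and 100% = TNF-alpha with MG high control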). The conditions noted are these: TNF-alpha induced, at 5.7 µM, hits give high values.
Assay [11] in a line: STAT1 reporter inhibitors, IFN-gamma induced, confirmation, counter-screen for STAT3 inhibitor project, cell-based, NIH 3T3, luciferase luminescence (AID 1317;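 active means inhibition above the mean plus 3 SD of solvent-only control wells, limit set per screening run, cut at about 16% in these data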;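 further: 0% = DMSO with IFN-gamma and 100% = nifuroxazide control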). To be noted: NIH 3T3 STAT1-luciferase reporter, at 5.7 µM, hits give high values.
Assay [12] in a line: KLF5 expression inhibitors, confirmation, DLD-1 cells, luminescence (AID 1834;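 active means inhibition above a set limit taken from the earlier primary screen, cut at about 63% in these data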;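 further: 0% = DMSO wells and 100% = LY294002 at 200 µM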). To be noted: DLD-1 KLF5 promoter firefly luciferase reporter, at 4 µM, hits give high values.
Assay [13] can be described thus: cytotoxicity in rat IEC-6 cells, cytotoxicity control for KLF5 inhibitor project, cell-based, luminescence, triplicate (AID 1905; in the data active means inhibition above about 23%;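 further: cells exposed to compounds for 48 hours before viability read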). To be noted: IEC-6 rat intestinal cells, viability luminescence; at 4 µM; hits give high values.
Assay [14] deals with Nuclear receptor coactivator 3 (Homo sapiens) (UniProt Q9Y6Q9). Briefly: SRC3 coactivator transcriptional activity inhibitors, confirmation, cell-based, luminescence, quadruplicate (AID 588792;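 active means mean inhibition over 43.08%, the solvent-only control mean plus 3 SD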;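 further: 0% = DMSO treated cells and 100% = gossypol at 36 µM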). To be noted: HEK293 GAL4-SRC3 luciferase reporter, at 3.6 µM, hits give high values.
Nuclear receptor coactivator 3 (Homo sapiens), sequence (Q9Y6Q9 whole entry, looked up, the tested form may be a part): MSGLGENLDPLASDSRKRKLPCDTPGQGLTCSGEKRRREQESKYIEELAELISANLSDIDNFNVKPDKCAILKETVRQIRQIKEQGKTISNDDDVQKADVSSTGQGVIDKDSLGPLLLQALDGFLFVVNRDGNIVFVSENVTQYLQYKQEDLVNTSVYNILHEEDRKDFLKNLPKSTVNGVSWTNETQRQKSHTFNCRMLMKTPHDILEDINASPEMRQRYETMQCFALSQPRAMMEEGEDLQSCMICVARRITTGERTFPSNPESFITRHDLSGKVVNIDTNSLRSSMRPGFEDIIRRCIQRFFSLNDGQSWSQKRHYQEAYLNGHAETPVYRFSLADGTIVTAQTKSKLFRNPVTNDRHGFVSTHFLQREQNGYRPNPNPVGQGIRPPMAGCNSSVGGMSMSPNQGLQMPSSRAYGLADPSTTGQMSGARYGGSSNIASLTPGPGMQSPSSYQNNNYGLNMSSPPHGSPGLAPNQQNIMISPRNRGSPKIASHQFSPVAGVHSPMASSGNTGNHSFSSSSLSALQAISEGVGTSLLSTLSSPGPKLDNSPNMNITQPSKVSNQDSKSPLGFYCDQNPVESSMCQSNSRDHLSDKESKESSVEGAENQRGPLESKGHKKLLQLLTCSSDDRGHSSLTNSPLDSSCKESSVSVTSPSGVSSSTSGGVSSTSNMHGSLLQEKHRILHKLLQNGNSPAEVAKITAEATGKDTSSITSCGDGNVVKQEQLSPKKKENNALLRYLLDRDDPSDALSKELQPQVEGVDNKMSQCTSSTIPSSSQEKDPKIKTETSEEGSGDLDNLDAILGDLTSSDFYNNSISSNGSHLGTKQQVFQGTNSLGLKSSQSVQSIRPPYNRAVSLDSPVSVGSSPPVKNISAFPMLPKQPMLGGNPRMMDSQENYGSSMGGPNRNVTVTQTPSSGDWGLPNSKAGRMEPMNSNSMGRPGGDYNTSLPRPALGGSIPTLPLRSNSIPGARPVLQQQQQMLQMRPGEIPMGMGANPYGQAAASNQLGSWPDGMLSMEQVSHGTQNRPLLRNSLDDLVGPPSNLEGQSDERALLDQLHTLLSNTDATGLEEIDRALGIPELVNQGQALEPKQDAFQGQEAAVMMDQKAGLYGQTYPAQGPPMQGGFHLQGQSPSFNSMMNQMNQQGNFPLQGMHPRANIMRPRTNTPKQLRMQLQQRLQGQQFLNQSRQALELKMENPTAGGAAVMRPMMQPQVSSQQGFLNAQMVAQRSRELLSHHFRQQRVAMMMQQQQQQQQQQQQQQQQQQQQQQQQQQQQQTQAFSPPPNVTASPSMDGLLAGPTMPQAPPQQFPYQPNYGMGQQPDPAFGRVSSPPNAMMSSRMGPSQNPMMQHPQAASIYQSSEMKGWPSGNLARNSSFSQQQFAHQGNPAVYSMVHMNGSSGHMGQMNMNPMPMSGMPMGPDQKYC
Assay [15] has as its system transactivating tegument protein VP16 (Human herpesvirus 1), Gal4-VP16 luciferase reporter. Briefly: VP16 transactivation inhibitors, counter-screen for SRC3 inhibitor project, cell-based, luminescence, high throughput (AID 588794; in the data active means inhibition above about 30%). To be noted: mammalian cells, VP16-driven luciferase reporter luminescence; at 3.6 µM; hits give high values.
For assay [16], the target named is Peroxisome proliferator-activated receptor gamma (Homo sapiens) (UniProt P37231). The assay can be described thus: agonists of PPARgamma SRC-2 coactivator recruitment, confirmation, biochemical, HTS (AID 1297; in the data active means activation above about 22%;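 further: 0% = vehicle alone and 100% = reference agonist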). To be noted: biochemical SRC-2 recruitment by PPARgamma; at 8 µM; hits give high values.
Peroxisome proliferator-activated receptor gamma (Homo sapiens), sequence (P37231 whole entry, looked up): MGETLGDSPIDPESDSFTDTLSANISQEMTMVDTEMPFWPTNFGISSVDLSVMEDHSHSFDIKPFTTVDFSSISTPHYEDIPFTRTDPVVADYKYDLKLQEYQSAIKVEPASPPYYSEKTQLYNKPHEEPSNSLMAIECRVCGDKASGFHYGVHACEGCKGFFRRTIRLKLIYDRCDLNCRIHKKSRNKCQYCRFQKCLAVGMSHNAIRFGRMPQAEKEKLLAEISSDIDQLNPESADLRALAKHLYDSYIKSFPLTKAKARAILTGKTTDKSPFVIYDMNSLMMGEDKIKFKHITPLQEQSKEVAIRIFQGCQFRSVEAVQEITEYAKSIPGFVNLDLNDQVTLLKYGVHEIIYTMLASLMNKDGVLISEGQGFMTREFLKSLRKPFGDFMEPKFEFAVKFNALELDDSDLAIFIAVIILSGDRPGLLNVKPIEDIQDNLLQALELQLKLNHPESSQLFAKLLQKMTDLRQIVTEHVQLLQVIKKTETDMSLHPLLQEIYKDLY
Assay [17] shares this target. Briefly: PPARgamma agonists recruiting SRC-1 coactivator, confirmation, biochemical (AID 1300; in the data active means activation above about 20%;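 further: 0% = vehicle wells and 100% = reference agonist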). The conditions noted are these: PPARgamma–SRC-1 coactivator recruitment biochemical assay; at 8 µM; hits give high values.
Assay [18] addresses Peroxisome proliferator-activated receptor gamma (Homo sapiens) + Nuclear receptor coactivator 3 (Homo sapiens) (UniProt P37231+Q9Y6Q9). Briefly: PPARgamma-driven SRC-3 coactivator recruitment agonists, confirmation, biochemical (AID 1301; in the data active means activation above about 24%;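 further: 0% = vehicle wells and 100% = reference agonist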). To be noted: biochemical PPARgamma-SRC-3 coactivator recruitment, agonist mode; at 8 µM; hits give high values.
Assay [19] deals with Sphingosine 1-phosphate receptor 4 (Homo sapiens) (UniProt O95977). The assay can be described thus: S1P4 receptor antagonists, human, confirmation, cell-based (AID 1524; in the data active means inhibition above about 30%). To be noted: S1P4-expressing cell line, antagonist mode, reporter read-out; at 4.98 µM; hits give high values.
Sphingosine 1-phosphate receptor 4 (Homo sapiens), sequence (O95977 whole entry, looked up): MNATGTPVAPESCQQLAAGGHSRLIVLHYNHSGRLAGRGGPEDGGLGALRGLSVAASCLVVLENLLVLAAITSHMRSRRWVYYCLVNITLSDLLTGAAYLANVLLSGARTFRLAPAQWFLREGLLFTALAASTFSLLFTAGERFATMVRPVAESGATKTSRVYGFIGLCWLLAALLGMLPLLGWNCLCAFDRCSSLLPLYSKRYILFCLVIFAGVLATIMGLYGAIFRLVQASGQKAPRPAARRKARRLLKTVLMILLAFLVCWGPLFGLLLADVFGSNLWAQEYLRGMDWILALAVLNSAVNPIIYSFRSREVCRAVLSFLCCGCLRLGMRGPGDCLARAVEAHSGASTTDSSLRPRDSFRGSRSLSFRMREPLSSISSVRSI
In assay [20] the target is Sphingosine 1-phosphate receptor 1 (Homo sapiens) (UniProt P21453). Briefly: S1P1 receptor antagonists, human, counter-screen for S1P4 antagonist project, cell-based (AID 1564; in the data active means inhibition above about 40%;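 further: receptor stimulated with S1P near its EC80; 0% = agonist stimulated wells and 100% = vehicle only wells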). The conditions noted are these: cell-based S1P1 antagonist counterscreen, at 4.98 µM, hits give high values.
Sphingosine 1-phosphate receptor 1 (Homo sapiens), sequence (P21453 whole entry, looked up): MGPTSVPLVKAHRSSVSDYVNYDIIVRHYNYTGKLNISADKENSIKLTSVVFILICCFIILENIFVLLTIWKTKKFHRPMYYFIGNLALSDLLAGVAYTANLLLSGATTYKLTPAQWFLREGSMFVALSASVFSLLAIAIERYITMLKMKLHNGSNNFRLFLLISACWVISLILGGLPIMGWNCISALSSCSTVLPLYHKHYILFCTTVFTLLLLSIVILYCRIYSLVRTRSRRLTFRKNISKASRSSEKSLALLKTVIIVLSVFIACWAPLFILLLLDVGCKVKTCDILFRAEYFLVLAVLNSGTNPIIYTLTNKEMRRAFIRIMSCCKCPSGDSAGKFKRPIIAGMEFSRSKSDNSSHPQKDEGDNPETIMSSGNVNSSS
The subject of assay [21] is transactivating tegument protein VP16 (Human herpesvirus 1). Briefly: VP16 transactivation reporter inhibitors, counter-screen for SRC2 inhibitor project, cell-based, luminescence, single concentration (AID 652007; in the data active means inhibition above about 36%). To be noted: cell-based VP16 transactivation luciferase reporter, at 8.9 µM, hits give high values.
Assay [22] has as its target Nuclear receptor coactivator 2 (Homo sapiens) (UniProt Q15596). Briefly: SRC2 coactivator transcriptional activity inhibitors, confirmation, cell-based, luminescence, HEK293, triplicate (AID 652008;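 active means mean inhibition above 46.5%, the solvent-only control mean plus 3 SD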;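 further: 0% = DMSO-treated cells and 100% = Gossypol at 36 µM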). The conditions noted are these: HEK293 GAL4-SRC2 luciferase reporter, at 8.9 µM, hits give high values.
In assay [23] the test system is Fam108b (Abhd17b) serine hydrolase [Mus musculus]. Briefly: mouse Fam108b serine hydrolase inhibitors, confirmation, counter-screen for RBBP9 inhibitor project, biochemical, fluorescence polarization, triplicate (AID 1978;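 active means inhibition above a limit from the primary screen, the mean over all compounds plus 3 SD, cut at about 19% in these data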;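 further: 0% = median of active Fam108b wells and 100% = catalytically dead S170A mutant; inhibitors free the probe so polarization falls as inhibition rises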). The conditions noted are these: recombinant Fam108b, FP-Rh probe fluorescence polarization; at 9.51 µM; hits give high values.
Assay [24] concerns the target Insulin-degrading enzyme (Homo sapiens) (UniProt P14735). Briefly: human IDE inhibitors in live cells, confirmation, fluorescence polarization, HEK cells, FAbetaB substrate (AID 435028;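 active means mean inhibition across triplicate wells above the cutoff set by the earlier primary insulin-degrading enzyme screen, cut at about 16% in these data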;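 further: 0% = DMSO wells and 100% = 60 µM reference IDE inhibitor Ii1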). The conditions noted are these: FAbetaB cleavage, at 5.59 µM, hits give high values.
Assay [25] is described as follows: cytotoxicity in HEK cells, cytotoxicity control for IDE inhibitor project, cell-based, luminescence (AID 449730; in the data active means inhibition above about 22%;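 further: 0% = vehicle wells and 100% = reference cytotoxic drug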). To be noted: HEK293 cytotoxicity, ATP luminescence; at 5.59 µM; hits give high values.

Galanin receptor type 2 (Homo sapiens), sequence (O43603 whole entry, looked up): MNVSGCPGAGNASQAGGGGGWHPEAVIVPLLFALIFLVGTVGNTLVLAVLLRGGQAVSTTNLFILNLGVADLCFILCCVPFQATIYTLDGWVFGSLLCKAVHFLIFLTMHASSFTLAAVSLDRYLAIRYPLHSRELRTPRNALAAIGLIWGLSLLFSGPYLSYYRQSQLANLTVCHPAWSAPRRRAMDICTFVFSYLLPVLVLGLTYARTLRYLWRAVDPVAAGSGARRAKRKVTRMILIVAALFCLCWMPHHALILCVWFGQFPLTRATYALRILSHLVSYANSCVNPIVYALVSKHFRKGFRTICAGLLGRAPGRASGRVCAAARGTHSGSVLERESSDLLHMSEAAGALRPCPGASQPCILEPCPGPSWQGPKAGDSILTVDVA
Insulin-degrading enzyme (Homo sapiens), sequence (P14735 whole entry, looked up): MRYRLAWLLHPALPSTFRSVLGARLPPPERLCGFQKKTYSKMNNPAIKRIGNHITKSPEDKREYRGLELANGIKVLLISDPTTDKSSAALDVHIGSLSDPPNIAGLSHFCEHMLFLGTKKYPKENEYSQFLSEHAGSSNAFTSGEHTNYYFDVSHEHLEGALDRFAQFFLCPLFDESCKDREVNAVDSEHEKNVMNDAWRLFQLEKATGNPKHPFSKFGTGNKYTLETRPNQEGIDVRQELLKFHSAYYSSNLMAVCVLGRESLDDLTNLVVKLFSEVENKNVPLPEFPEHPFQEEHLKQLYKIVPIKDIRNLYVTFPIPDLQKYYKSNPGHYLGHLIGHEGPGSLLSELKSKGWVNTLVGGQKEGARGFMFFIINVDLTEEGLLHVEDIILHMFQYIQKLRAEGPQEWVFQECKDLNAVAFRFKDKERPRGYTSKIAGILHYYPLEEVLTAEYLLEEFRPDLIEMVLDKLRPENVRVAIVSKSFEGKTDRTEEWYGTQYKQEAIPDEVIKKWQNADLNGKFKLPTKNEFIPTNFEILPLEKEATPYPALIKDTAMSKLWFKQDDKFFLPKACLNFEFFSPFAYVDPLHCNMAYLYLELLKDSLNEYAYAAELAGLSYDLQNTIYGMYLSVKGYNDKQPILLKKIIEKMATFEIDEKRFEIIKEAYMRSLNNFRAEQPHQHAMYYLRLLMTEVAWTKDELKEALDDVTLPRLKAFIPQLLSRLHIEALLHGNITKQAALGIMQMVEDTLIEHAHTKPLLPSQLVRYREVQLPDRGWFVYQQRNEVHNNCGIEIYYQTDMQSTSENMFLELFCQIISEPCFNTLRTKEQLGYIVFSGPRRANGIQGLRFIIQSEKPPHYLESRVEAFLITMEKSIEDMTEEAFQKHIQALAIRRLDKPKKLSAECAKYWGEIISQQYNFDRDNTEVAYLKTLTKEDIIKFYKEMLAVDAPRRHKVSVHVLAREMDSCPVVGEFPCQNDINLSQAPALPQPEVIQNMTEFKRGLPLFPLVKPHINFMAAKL

The inhibition is the drop in the measured response relative to a control, in per cent. Regarding `CC(=O)c1nc2ccccc2n1Cc1ccccc1`, in [1], the activation is -0.46%. The inhibition in assay [2] was 2.34%; in assay [3], -4.4%.
Consider `O=S(=O)(Nc1ccc(O)c2ccccc12)c1ccc(OC(F)(F)F)cc1`, for which the inhibition was 38.2% (active) in assay [4], 15% (active) in [5], -5.75% in assay [2] and 8.79% in assay [3]. Besides, in [1], the activation was 1.57%.
Consider `CCOC(=O)c1ccc(Nc2cc3ccccc3c(=O)[nH]2)cc1`, for which the values for the inhibition in assay [6], in [2] and in assay [3] were 53.9% (active), 8.23% and 29.8% (active), respectively. The activation in assay [1] is -1.62%.
`COc1ccc(Cn2cc(CN3CCS(=O)(=O)N(Cc4ccc(-c5cccc(Cl)c5)cc4)C(C)C3=O)nn2)cc1` (configuration not stated): the activation in assay [1] was -2.68%. Also, the inhibition in assay [2] was 13.6%; in assay [3] it was -1.87%.
With `CCc1ccc2c(c1)C1(NN=C(c3ccccc3)S1)C(=O)N2` (configuration not stated), the results for the inhibition in [7] and in assay [8] were 24.4% and 24.7%, respectively.
For the molecule `COc1ccccc1N1N=C(c2cccs2)CC1c1ccccc1` (configuration not stated), the inhibition in [7] was 27.9% (active); in [8], 39.8% (active).
As to `Cc1ccc2cc3cc(C(=O)N4CCCCCC4)oc3nc2c1`, the results for the inhibition in [9], in assay [10] and in [11] were 7.37%, -42% and -140%, respectively.
Regarding `CCCCCCCCn1c2c(c(=N)c3c1CCC3)CCCC2`, the inhibition is 86.6% (active) in assay [9]; 43.9% (active) in assay [10]; 28.9% (active) in assay [11]; 115% (active) in assay [12]; 23.5% (active) in assay [13]; 85.1% (active) in assay [14]. Also, the inhibition in assay [15] was 87.4% (active).
With `CCN(CC)c1ccc2oc(=O)c(C)nc2c1`, the activation in assay [16] was 7.05%; in assay [17] it was 6.29%; in assay [18] it was 3.97%.
As to `O=C1c2cccc3c([N+](=O)[O-])ccc(c23)C(=O)N1CC1CCCO1` (configuration not stated), the inhibition is 112% (active) in assay [19] and 118% (active) in [20].
Take `O=C(Nc1ccccc1Cl)/C(Cl)=C(\Cl)S(=O)c1ccccc1` (configuration not stated): the inhibition was 117% (active) in assay [19]; 39.3% in assay [20]; 14.2% in assay [5]; 94.7% (active) in [21]; 95.9% (active) in [22].
For `Cc1cccc(COc2ccccc2/C=N/Nc2ccc([N+](=O)[O-])cc2)c1`, the inhibition in [23] is 9.96%.
Consider `C[n+]1ccc(/C=C/c2c[nH]c3ccccc23)cc1`, for which the inhibition in [24] is 42.6% (active); in assay [25], 13.1%.
The matching figures for `O=C(/C=C/c1ccc(N2CCOCC2)cc1)c1ccccc1`: 14.1% and 15.4%.
As for `Cc1nc(Cl)c2oc3ccccc3c2n1`, the inhibition in assay [5] is 7.72%.
With `COc1ccc2c(c1)c(=Cc1ccc(N(C)C)cc1)c1cc(-c3ccccc3)[n+](C)n12`, the inhibition in assay [14] was 68.3% (active); in assay [15] it was 82% (active).
